Bioassay records from PubChem.
HCV inh: inhibitors of hepatitis C virus infection; Huh7.5.1 HCVcc-Cre infection, luciferase reporter, 44 h; Potency, µM (series often up to 41.8 µM), for the others: at the top dose activity change, negative = inhibition, actives largely listed as inhibitors; 3.4% of 340,000 active; AID 651820; further: potency means the concentration at half of the fitted maximal effect
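Infectious HCV cell culture screen: compound-treated cells (1,000/well, pre-plated 4 h) are infected with HCVcc-Cre at roughly 0.5 moi and grown 44 h. Infection is quantified by luciferase signal after 15 min substrate incubation at room temperature.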
HCMV antiviral: blocks human cytomegalovirus replication. HFF cells, HCMV-luciferase reporter, 72 h; hits give low values. activity change, negative = inhibition, % at 57.5 µM. 4.5% of 410,000 active. AID 1259415; in the data active means activity change below about -60%; inconclusive means no clear call, values can overlap the other calls; inactive means above about -39%
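Two-dose cell screen: HFF monolayers treated with compounds and infected with luciferase-expressing HCMV at 1 PFU/cell, 72 h at 37C, then lysed for luciferase measurement.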
Pf growth 48h: P. falciparum growth inhibition at 48 hours (one generation); P. falciparum luciferase growth in erythrocytes, 48 h; Potency, µM (titrated, usually from 28.7 µM), for the others: at the highest dose activity change, negative = inhibition, usual class: inhibitors; 5.9% of 310,000 active; further: potency means the concentration at half of the fitted maximal effect
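Parasite viability was followed by luminescence of a genomically integrated firefly luciferase. Cultures held 0.1% parasitemia at 2% hematocrit (final), incubated under 5% CO2 at 37 C.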
Pf growth 96h: P. falciparum growth inhibition at 96 hours; 6.9% of 320,000 active; Potency, µM (series often up to 28.7 µM), for the others: at the top dose activity change, negative = inhibition, actives largely listed as inhibitors; P. falciparum luciferase reporter growth, 96 h; AID 504834; further: potency means the concentration at half of the fitted maximal effect
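P. falciparum expressing integrated firefly luciferase, in erythrocytes at 2% hematocrit, 0.05% parasitemia, incubated with compounds 96 h at 37 C, 5% CO2. Growth inhibition read as loss of luminescence; two-generation exposure targets delayed-death apicoplast inhibitors.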
Active calls of the source: *; ? = inconclusive; nt = no result shown; [ ] = dose if it differs, or a comment. Only some compounds are listed: those with a hit (about 13% of all), similar ones and a draw of the others. Unless noted, the call rests on the fitted dose curve; in most records, active means well fitted inhibition curve with a large enough effect; inconclusive means small, poorly fitted or top-dose-only effect, or another doubt; inactive means no such curve, though single readings can be large or run the other way. On the % scale 0 is the no-effect control and ±100 the full control effect.

SMILES | HCV inh | HCMV antiviral | Pf growth 48h | Pf growth 96h
O=C(c1c[nH]c2ccccc12)C(O)C(c1ccccc1)N1CCOCC1 (stereo unspecified) | 9% | 31 | -4% | 13%
CN(C)CCCN(C(=O)c1ccc2ccccc2c1)c1nc2cc3c(cc2s1)OCO3 | ? | -62* | ? | 10µM*
Cc1ccc(S(=O)(=O)Cn2nnnc2CN2CCCC3(CCCCC3)C2)cc1 | 3% | -68* | 13µM* | nt
Cc1cc(C(=O)COc2cccnc2[N+](=O)[O-])c(C)n1Cc1ccco1 | ? | -14 | -21% | 14%
CC(C)c1cccc(-c2nc3c(Nc4ccccc4)nccc3[nH]2)c1 | nt | -17 | nt | nt
COc1ccc2ccccc2c1CN1CCN(Cc2ccccc2)CC1 | -12% | -75* | 17% | ?
CCOc1ccc(N2C(=O)CN(CC(=O)OC)C2=S)cc1 | 11% | -69* | 12% | 42%
COc1ccc(S(=O)(=O)c2cnc3ccc(OC)cc3c2N2CCC3(CC2)OCCO3)cc1 | ? | -74* | ? | 8.3µM*
Cc1ccccc1C(=NC(=O)c1ccccc1)c1ccccc1 | -4% | 26 | 8.3µM* | 6.6µM*
COC(=O)/C(=C1/Oc2cc(C)oc(=O)c2S1)C(F)(F)F | 10µM* | ? | ? | ?
Cc1ccc(-n2ncc(C(=O)N3CCN(C4CCCCC4)CC3)c2C2CCN(C(=O)OC(C)(C)C)CC2)cc1C | nt | 0 | nt | nt
COc1ccc2cc([C@H](C#N)C3CCCC3)ccc2c1 | nt | -9 | nt | nt
COc1cc(/C=N/NC(=O)c2ccc(CN(C)S(=O)(=O)c3ccc(C)cc3)cc2)ccc1O | ? | 9 | -10% | -17%
COc1cccc(C(CNc2ccc(S(=O)(=O)N3CCN(C)CC3)cc2[N+](=O)[O-])N(C)C)c1 (stereo unspecified) | ? | -3 | ? | ?
O=C(NC1CCCC1)c1ccc(CSc2nc3cccnc3n2Cc2ccccc2F)cc1 | nt | 0 | nt | nt
Cc1ccc(CN(Cc2cc3cc(C)ccc3[nH]c2=O)C(=O)N2CCOCC2)cc1 | 11% | -19 | 6.6µM* | ?
CC(NC(=O)CSc1n[nH]c(-c2ccccc2Cl)n1)c1nc2ccccc2n1C (stereo unspecified) | nt | -12 | nt | nt
CC(CC(=O)NCc1ccc(Cl)cc1)CC1=NS(=O)(=O)c2ccccc2N1 (stereo unspecified) | nt | -8 | nt | nt
COc1ccc(CNc2oc(COc3ccccc3Cl)nc2C#N)cc1 | ? | 9 | nt | 1.5µM*
C=CCOc1cccn2c(N(C=O)Cc3ccccc3)c(CC)nc12 | nt | -17 | nt | nt
CCN(C(=O)c1c(C)oc2ncnc(N3CCCCC3)c12)c1cc(C)ccc1C | nt | 3 | nt | nt
O=S(=O)(c1ccc2nc(-c3ccccc3)[nH]c2c1)N1CCN(c2ccc(Cl)cc2)CC1 | ? | ? | 12µM* | ?
COc1ccc(-c2noc(CCC(=O)Nc3cc(Cl)c(OC)cc3OC)n2)cc1 | 4µM* | -38 | nt | ?
CCCOc1ccc(C(=O)Nc2cccc(NC(=O)c3ccc(Cl)cc3Cl)c2)cc1 | nt | -91* | nt | nt
CCOC(=O)C(=O)NCC(c1cccnc1)N1CCN(c2ccccc2)CC1 (stereo unspecified) | nt | 7 | nt | nt
SMILES | HCV inh | HCMV antiviral | Pf growth 48h | Pf growth 96h
CCc1ccc(S(=O)(=O)c2cnc3ccc(OC)cc3c2N2CCCC(C)C2)cc1 (stereo unspecified) | nt | -29 | nt | nt
COc1ccccc1/C=C/C=N/NC(=O)c1cc(-c2ccc(C)o2)[nH]n1 | 10µM* | ? | ? | ?
CCOc1cc2c3c(c1)C1(C(=O)N3C(C)(C)CC2C)C(C#N)=C(N)N2C(=C1C#N)Nc1ccccc12 (stereo unspecified) | ? | -8 | 3.3µM* | ?
CCOC(=O)c1ccc(N2C(=O)CC(N(Cc3ccc4c(c3)OCO4)C(=O)Nc3ccccc3)C2=O)cc1 (stereo unspecified) | -19% | -13 | nt | 9.3µM*
COc1ccc(NC(=O)c2cc(-c3cc(C)c(C)cc3O)n[nH]2)c(OC)c1 | -7% | -25 | 1%[0.00184 µM] | ?
O=C(NCCCN1CCN(c2ccccc2F)CC1)C1CC(=O)N(C2CCCC2)C1 (stereo unspecified) | -2% | 13 | nt | 12µM*
COc1ccc(OC)c(CCNC(=O)c2cc3c(=O)oc4ccc(C)cc4c3s2)c1 | nt | -6 | nt | nt
O=C1C2C3C=CC(C3)C2C(=O)N1c1ccc2ccccc2n1 (stereo unspecified) | 3% | 61 | 12% | -7%
CC(C)(C)c1ccc(C(=O)NCC(=O)OCc2ccc([N+](=O)[O-])cc2)cc1 | 16% | -10 | 4% | 0.52µM*
CNC(=O)c1cccc(N2CCCC2=O)c1 | 8% | 46 | 20% | 19%
CCc1ccc(CNC(=O)c2cc3ccccn3n2)cc1 | nt | 82 | nt | nt
CN1CCN(Cc2nc3ccccc3c(=O)n2CC#N)CC1 | 6% | 19 | -4% | 4%
CSc1nnc(Cn2c(=O)sc3ccccc32)n1C | 11% | 6 | -3% | ?
Cc1cc(N2CCC(C(=O)Nc3ccccc3Cl)CC2)n2nc(C)c(-c3ccc(Cl)cc3)c2n1 | nt | -2 | nt | nt
O=C(OCCN1C(=O)c2cccc3c(N4CCOCC4)ccc(c23)C1=O)c1ccc(Cl)cc1 | 1% | ? | ? | 12µM*
CCN1C(=O)/C(=C\c2nc3ccccc3c(=O)n2-c2ccccc2)c2ccccc21 | 6% | -99* | 10µM* | -2%
Clc1ccc(C2=CSC3=NCCN23)cc1Cl | -8% | 105 | ? | ?
CCn1ccc2c(OCC(=O)Nc3ccccc3C(F)(F)F)cccc2c1=O | nt | -27 | nt | nt
Oc1ccc(-[n+]2c(-c3ccccc3)cc(-c3ccccc3)cc2-c2ccccc2)cc1 | 8.9µM* | -97* | 0.37µM* | 0.13µM*
CCc1ccccc1Nc1cc(C(=O)NCc2ccc(C)cc2)c2ccccc2n1 | nt | 1 | nt | nt
Cn1c(=O)n(C)c2cc([N+](=O)[O-])c(N3CCN(S(=O)(=O)c4ccc(C(C)(C)C)cc4)CC3)cc21 | 14µM* | -94* | 9.3µM* | ?
CN(Cc1ccco1)S(=O)(=O)c1ccc2c(c1)CCN2C(=O)CCC(=O)O | 19% | -6 | -16% | 13µM*
CN(C)C1C(=O)C(C(N)=O)C(=O)C2(O)C(=O)C3C(=O)c4c(O)cccc4C(C)(O)C3C(O)C12 (stereo unspecified) | nt | nt | 9.5µM* | 3µM*
CC1=C(C(=O)Nc2cccc([N+](=O)[O-])c2)C2(CCC(C)CC2)OC1=O (stereo unspecified) | 6% | 28 | ? | 0.37µM*
C/C=C/c1ccc(OCC(O)CN2CCCCC2CC)c(OC)c1 (stereo unspecified) | 2.5µM* | -38 | -10% | 4%
SMILES | HCV inh | HCMV antiviral | Pf growth 48h | Pf growth 96h
Cc1c(N/N=C(\C#N)C(=O)c2ccc(Cl)cc2)c(=O)n(-c2ccccc2)n1C | ? | -100* | 12µM* | 113%
CCOC(=O)NC(=O)/C(C#N)=N\Nc1ccc(Cl)cc1 | 1% | -8 | nt | ?
CC(NC(=O)c1ccco1)C(c1cccs1)N1CCN(c2ccccc2F)CC1 (stereo unspecified) | ? | 8 | ? | nt
CCc1nc(SCc2cccnc2)c2c(=O)n(C)c(=O)n(C)c2n1 | -10% | ? | -9% | -10%
Cc1cccc(C)c1OCc1cc(=O)n2ccsc2n1 | nt | -21 | nt | nt
Cc1ccc(Cl)cc1NC(=O)c1oc2ccc(S(=O)(=O)N3CCC4(CC3)OCCO4)cc2c1C | nt | -13 | nt | nt
Cc1ccccc1C(O)c1nnc(Nc2ccc(Oc3ccccc3)cc2)s1 (stereo unspecified) | nt | -2 | nt | nt
